Measured values reported in the supplement of paper PMC11417369.
In all, about 25,000 sequences were measured (“ln(normalized median fluorescence intensity)”: median about 7.1, highest 2% from about 10 on). Shown is part of a subset that was picked to be rich in the highest values.

system: PfSIP2 AP2 domain 1 (GST-tagged); experiment: gcPBM binding intensity (ln(normalized median fluorescence intensity)); higher = stronger DNA binding
Outline: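 Binding intensity values are the highest Masliner-normalised natural-log median intensity among replicate spots of either probe orientation. The binding step lasted 1 h in 1× PBS with 1% milk, 0.2 mg/ml BSA, 0.5% salmon testes DNA and 0.03% Triton X-100, using GST-tagged P. falciparum DNA-binding domains expressed in E. coli on an Agilent 4 × 180k array of primer-extended double-stranded 36-bp intergenic genomic probes plus negative controls. Alexa488 anti-GST antibody and a 488 nm scan detected bound protein.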

| Sequence | gcPBM binding intensity (ln) |
| --- | --- |
| ATATAGTATTAATTTGCATGTCATGTATTAGGTCGA [TGCATGCA_site540] | 6.73 |
| TTTTAAAAAAATAAAAAATAATAAAAAAAATAAAAA [CACACA_negctrl_site1693] | 6.76 |
| TTATTTAAAAAATTTTTAAATATACAAAAAAAAAAA [TGCATGCA_negctrl_site464] | 6.88 |
| AAAAAAAATTATATATGTACTTATTAATCCTTATAT [XGTACX_site1389] | 6.86 |
| TATAAAAAAAATTGCACACATATTATACAGGACGAC [CACACA_site701] | 7.96 |
| TTATAGCCTGTGAAGAGTACATTTTTATTTTTTATT [XGTACX_site4105] | 6.85 |
| TATATATTTCGGTGTGCACACTTTTTATTTTTATCC [CACACA_site1726] | 8.4 |
| GATATATAAACATATACACACAAAAACATATTTATA [CACACA_site6734] | 6.98 |
| CAAAAAAAAAAAAAAACACACATTAAATTATAAAGA [CACACA_site2613] | 6.77 |
| AACAAAGAAAATACATGTACAAAAAATATTAACGAA [XGTACX_site287] | 7.22 |
| TAAAATAAATTGTGCACACATATTTATAAATATGAA [CACACA_site2331] | 9.66 |
| TACACCCATAGACACACACACACGCATAAAAAAAAA [CACACA_site8428] | 7.55 |
| TTTTATGTTTATGTGGTGCATGTTTTGAAGAAAATA [GTGCAC_site9616] | 10.3 |
| TTTATGAAACAGTGCACACATAAAAATAAATACATA [CACACA_site5631] | 11.2 |
| TACATGCTTATTTTAACACACAAATGGTAGTAATAA [CACACA_site766] | 6.93 |
| TATATAACCGAGTGCACACACAAAAAAAAAGTGAAC [CACACA_site6806] | 11.1 |
| AAAAAATTATAAAAGTGTACATATATATATATATAT [XGTACX_site154] | 9.3 |
| AAAAATATAAACTGCACACACACAAAAAAAGAAAAA [CACACA_site648] | 7.25 |
| ATGTTTTGTAAAATGATTAAATATTAAGATTCAATA [CACACA_negctrl_site1743] | 6.7 |
| AAAAAAAAAAAAGAAACACACATATATATATATATA [CACACA_site140] | 8.95 |
| ATATATATATATATATGTACGTACTCAGTTATGCCT [XGTACX_site453] | 9.2 |
| AGGTAGAAAAAAGACACACACATTATGTATATATAT [CACACA_site377] | 7.6 |
| AAAAAAAAAGATCACACACACATAAATATAAACAAA [CACACA_site5285] | 6.92 |

| Sequence | gcPBM binding intensity (ln) |
| --- | --- |
| AATAAATTGAAACACACACACACATATATATATATA [CACACA_site848] | 9.2 |
| TAATGATAAATACATACACACAAAAAATAATATATA [CACACA_site2576] | 6.85 |
| ATGTATGCAAAAATGGTGCATATTAAATGTATAACA [GTGCAC_site9722] | 11.1 |
| GTACACCTATAATATACACACAACAAATATGCACAT [CACACA_site6603] | 8.84 |
| ATCAAAAAAAAAAAAAGTACACAAAATTTTTTATTA [XGTACX_site7986] | 6.88 |
| ATGAGTGCACAAATATATATATATATATATATATAT [CACACA_negctrl_site404] | 11.6 |
| TTTTGTAATGTGAATATTTGTATATTATTTGTATAT [CACACA_negctrl_site1677] | 7.03 |
| GTATAATATTTTAATGCACACACACTAATAAAAAAA [CACACA_site8939] | 7.65 |
| ATATATTCCATAAAGGTGCTGTTAACGTGTCAACGT [GTGCAC_site9402] | 7.84 |
| CAAAACAAAGTTGCCGCACACAGATACGCACCCAAG [CACACA_site3455] | 11.9 |
| TTTTGTTTATTATGATTCAAAATGATTTTATCTTTG [TGCATGCA_negctrl_site425] | 6.71 |
| AAAAAATAAGATTGTACACACATAAATTCTTTGTCA [CACACA_site2089] | 6.85 |
| TATATATATAGAAATGCATGTTAATAAAAGTTATAA [TGCATGCA_site947] | 8.13 |
| ATCTATTTCTATTGTTGTACTTATTTTTCATTGTTT [XGTACX_site6942] | 7.27 |
| TCATTAAAGGAAAAATGTACGTATAAATAAATATAT [XGTACX_site2587] | 7.07 |
| AATATATATATATGTGCACACATATATAATATGTAT [CACACA_site716] | 8.55 |
| TACCATAATCAATGCACACATAACAAAATATTATTA [CACACA_site2722] | 7.33 |
| CGATTTTTTAAGTTTGTGCACTTAAAAACTATAACA | 9.78 |
| TATAATAATATAATGGTGCATGTATATAACCATATA | 10.7 |
| AAGAGGATACACAATGTGCACTTTTTTTTTTTTTTT [GTGCAC_site9415] | 10.5 |
| GTATTATATATATAGGTGCATATATATATATAAATA [GTGCAC_site9787] | 10.8 |
| TTAAAAATGTGTGTGCGTACATAATATTTCGAAAAA [XGTACX_site8197] | 7.03 |
| ATACATCGTATATAAGTGCATATTAAGGTCTTAAGA [GTGCAC_site9560] | 8.11 |
